An excerpt weighted towards active compounds, which were near 4.7% of everything screened.
tim23-1 inh: growth inhibitors of tim23-1 mutant yeast, primary screen, luminescence, uHTS; S. cerevisiae tim23-1 growth, BacTiter-Glo luminescence, 24 h; 1.3% of 330,000 active; inhibition, % at 20 µM; AID 463212, 2010;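 active = growth inhibition of the mutant yeast at or above 50%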;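 note: temperature-sensitive mutant grown at 25 °C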
PfHsp90 yeast 2: growth inhibition of PfHsp90-expressing yeast, primary screen, antimalarial PfHsp90 inhibitor project, S. cerevisiae, BacTiter-Glo luminescence, single point, set 2; BacTiter-Glo ATP, 48 h; yeast lacking PDR1 and PDR3 efflux regulators; inhibition, % at 9.4 µM; 0.32% of 310,000 active;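 active = every replicate shows inhibition above about 80%, whatever the replicate mean, limit read from the data; inconclusive = mean inhibition reaches the set limit but some replicate falls short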
tim10-1 inh: growth inhibitors of tim10-1 mutant yeast, primary screen, luminescence, uHTS; S. cerevisiae tim10-1 ts strain growth, BacTiter-Glo, 24 h; inhibition, % at 20 µM; 2.2% of 330,000 active;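 active = inhibition of at least 40%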;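 note: mutant grown at 25 °C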
EBI2 antag: EBI2 receptor antagonists, beta-arrestin recruitment, primary screen, cell-based, luminescence, 7a,25-OHC stimulation, uHTS | G-protein coupled receptor 183 (Homo sapiens), P32249 | inhibition, % at 5 µM | AID 651636, 2012 | 7a,25-OHC stimulated | 0.81% of 360,000 active; in the data active = inhibition above about 38%;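 note: enzyme fragment complementation signal reports receptor beta-arrestin coupling in cells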
Target sequence (P32249 whole entry, looked up, the tested form may be a part): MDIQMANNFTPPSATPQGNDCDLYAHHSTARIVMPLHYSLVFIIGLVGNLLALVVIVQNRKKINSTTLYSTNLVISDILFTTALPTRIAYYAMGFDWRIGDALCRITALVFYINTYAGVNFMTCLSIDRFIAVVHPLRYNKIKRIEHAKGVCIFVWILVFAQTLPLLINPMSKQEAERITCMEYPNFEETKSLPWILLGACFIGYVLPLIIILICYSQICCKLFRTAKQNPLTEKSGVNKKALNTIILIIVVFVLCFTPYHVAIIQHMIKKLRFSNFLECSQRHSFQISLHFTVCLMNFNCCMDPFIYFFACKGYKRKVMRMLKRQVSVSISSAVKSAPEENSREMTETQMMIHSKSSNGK
SKKanGAS inh: S. pyogenes SKKanGAS growth inhibitors in kanamycin, primary screen, streptokinase expression inhibitor project, SKKanGAS strain, BacTiter-Glo luminescence. 6 h. inhibition, % at 7.5 µM. 1.3% of 300,000 active. AID 1662, 2009;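 active = mean replicate score, as percent of positive control median, at least 50; inconclusive = mean below 50 but one replicate at or above 50; inactive = mean and every replicate below 50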;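 note: strain carries kanamycin resistance gene driven by streptokinase promoter and grows in 40 µg/ml kanamycin; loss of luminescence reflects streptokinase promoter inhibition or plain growth inhibition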
TIM10 inh: growth inhibitors of isogenic TIM10 control yeast, primary screen, counter-screen for tim10-1 yeast inhibitor project, luminescence, uHTS; S. cerevisiae TIM10 strain growth, BacTiter-Glo luminescence, 24 h; inhibition, % at 10 µM; 1.4% of 330,000 active; AID 463195, 2010;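 active = inhibition of 40% or more at the single tested concentration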;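 note: wild-type TIM10 isogenic control strain grown at permissive 25 °C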
tim23-1 confirm: tim23-1 mutant yeast growth inhibitors, confirmation, luminescence, single concentration; shares compounds with tim23-1 inh; AID 463218, 2010; inhibition, % at 20 µM; 83% of 4,400 active; S. cerevisiae tim23-1 growth, BacTiter-Glo luminescence, 24 h;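 active = inhibition above about 39% in either of two replicate wells at 20 µM, limit read from the data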;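 note: temperature-sensitive tim23-1 mutant grown at 25 °C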
Of the large screens only hits and unclear results are named; the others gave an inactive call (follow-up assays come after a bar, where shown).

O=C(O)c1cccc2c1C(=O)c1cc([N+](=O)[O-])ccc1-2	none (no result: tim23-1 inh, tim10-1 inh, SKKanGAS inh, TIM10 inh)
COc1cc(NC(=S)Nc2ccccn2)cc(OC)c1	tim23-1 inh 51 | tim23-1 confirm inactive
CCn1c(=O)c2c(O)cc(=O)oc2c2ccccc21	none (no result: PfHsp90 yeast 2)
O=C(Nc1cc(-c2nc3ncccc3o2)ccc1Cl)c1cccs1	none
COC(=O)N/N=C/c1ccc(-c2cc(Cl)cc(Cl)c2)o1	tim23-1 inh 57 | tim23-1 confirm 62
COC(=O)[C@H](CC(C)C)NC(=O)Nc1ccccc1F	none
O=C(N/N=C/c1cccc(F)c1)c1csc2c1CCCC2	tim23-1 inh 63 | tim23-1 confirm 62
Cc1cccc(CC(=O)N2CCCC2)c1	none
O=C(COC(=O)c1n[nH]c2ccccc12)c1cccc(Br)c1	tim23-1 inh 50 | tim23-1 confirm 40
COCCCN(C(=S)Nc1cc(Cl)cc(Cl)c1)C(C)c1ccncc1 (stereo not drawn)	tim23-1 inh 50 | tim23-1 confirm 47
CC(=O)/C(=C\N(C)C)Sc1ccc(Cl)cc1	none
CCCCN1C(=O)C(=O)c2cc(Cl)ccc21	tim23-1 inh 58.7 (no result: SKKanGAS inh) | tim23-1 confirm 55.2
COc1cccc(C2CC(c3cccs3)=NN2C(=O)CSc2nc3ccccc3s2)c1OC (stereo not drawn)	none
CCCOc1ccc2ccccc2c1/C=C1\SC(=O)NC1=O	tim23-1 inh 55, PfHsp90 yeast 2 105 | tim23-1 confirm 51
COC(=O)[C@H](CC(C)C)NC(=O)c1cc2c(cn1)[nH]c1ccccc12	tim23-1 inh 59 | tim23-1 confirm 63
O=C(Nc1ccc(Cl)cc1)c1cccs1	tim23-1 inh 61 | tim23-1 confirm 59
Cc1c(C(=O)Nc2ccc(OC(F)(F)F)cc2)sc2nc3n(c(=O)c12)CCC3	none
O=C(c1cccs1)N1CCN(c2ncc(C(F)(F)F)cc2Cl)CC1	none
Cc1cccc(NC(=S)NC(=O)/C=C/c2ccco2)c1	none
CC(C)(C)c1ccc(C(=O)Nc2cccc([N+](=O)[O-])c2)cc1	none (no result: tim23-1 inh, tim10-1 inh, TIM10 inh)
CC(C)N(C(=O)[C@H]1CC(CC(=O)NCC23CC4CC(CC(C4)C2)C3)C(=O)N2CCc3c([nH]c4ccccc34)[C@]12C)C(C)C (stereo partly drawn)	none (no result: SKKanGAS inh)
Cc1sc(NC(=O)c2cccs2)c(C(N)=O)c1C	tim23-1 inh 51 | tim23-1 confirm 67
COC(=O)C(Cc1ccccc1)NC(=O)c1cc(=O)[nH]c2ccccc12 (stereo not drawn)	none
C[C@@]12C(=O)Nc3ccc(Br)cc3C(=O)N1[C@H]1c3ccccc3OC[C@@H]1[C@@H]2c1ccccc1	tim23-1 inh 61, PfHsp90 yeast 2 105 (no result: SKKanGAS inh) | tim23-1 confirm 57
COc1cc(NC(=O)c2cc3ccccc3cc2O)c(OC)cc1Cl	none
CN(C)c1ccc(/C=C/C(=O)c2ccc3c(c2)OCO3)cc1	none (no result: SKKanGAS inh)
COC(=O)c1cccc(-c2ccc(C(c3c(C)[nH][nH]c3=O)c3c(C)[nH][nH]c3=O)o2)c1	tim23-1 inh 51 | tim23-1 confirm 49
CCOc1cc(NCc2ccccc2)c2ncn(C(C)C)c2c1	tim23-1 inh 63 (no result: SKKanGAS inh) | tim23-1 confirm 40
CC[n+]1c(/C=C/N(C)c2ccccc2)n(-c2ccccc2)c2ccc(-c3nc4ccccc4s3)cc21	tim23-1 inh 80, SKKanGAS inh 99 | tim23-1 confirm 65
COc1ccc(Nc2nc(-c3ccncc3)nc3ccccc23)cc1	none
O=C(NC(Cc1ccccc1)C(=O)O)C1CCN(S(=O)(=O)c2ccccc2C(F)(F)F)CC1 (stereo not drawn)	none
COc1ccc(C2CC(=O)Oc3c(C(C)C)ccc(C)c32)cc1 (stereo not drawn)	tim23-1 inh 54 (no result: SKKanGAS inh) | tim23-1 confirm 42
Cn1c(C(=O)NCCc2c[nH]c3ccccc23)cc2sccc21	tim23-1 inh 57 | tim23-1 confirm 57
O=C(OCc1ccc([N+](=O)[O-])cc1)c1cnc(Cl)c(Cl)c1	none
CCc1ccc(OCCNc2cc(N3CCNC(C)C3)ccc2[N+](=O)[O-])cc1 (stereo not drawn)	tim23-1 inh 57 (no result: SKKanGAS inh) | tim23-1 confirm 59
COc1ccc(/C=N/NC(=O)c2cc(C34CC5CC(CC(C5)C3)C4)[nH]n2)cc1OC	none
O=C1Nc2ccccc2N=C(c2ccc3c(c2)OCO3)C1N(CCc1ccccc1)C(=O)CSc1ncccn1 (stereo not drawn)	none (no result: tim23-1 inh, PfHsp90 yeast 2, tim10-1 inh, SKKanGAS inh, TIM10 inh)
O=c1c(-c2ccccc2)c(-c2ccccc2)oc2cc(O)cc(O)c12	tim23-1 inh 55, PfHsp90 yeast 2 123 | tim23-1 confirm inactive
CC1CCCN(S(=O)(=O)c2ccc3[nH]c4c(c3c2)CCCC4)C1 (stereo not drawn)	tim23-1 inh 56 | tim23-1 confirm 56
COC(=O)N/N=C/c1ccccc1OCCOc1ccc(OC)cc1	tim23-1 inh 51 | tim23-1 confirm 48
CC1=CC[C@@]23CCCN2C(=O)CCC[C@H]3C1	tim23-1 inh 88.5 (no result: SKKanGAS inh) | tim23-1 confirm inactive
CCOc1ccc(S(=O)(=O)N2CCN(c3ccccc3OC)CC2)c2cccnc12	none
O=C(Nc1cccc(Cl)c1)c1csc([C@@H]2C[C@H](O)[C@@H](CO)O2)n1	none (no result: tim23-1 inh, PfHsp90 yeast 2, tim10-1 inh, SKKanGAS inh, TIM10 inh)
CCCC[C@@H]1C[C@H]1[C@@H](NC(=O)c1ccco1)c1ccc(C(=O)OC)cc1	none (no result: PfHsp90 yeast 2, EBI2 antag)
Cc1cc(N)ncc1[N+](=O)[O-]	none (no result: tim23-1 inh, tim10-1 inh, SKKanGAS inh, TIM10 inh)
O=C(O)C(Oc1ccc2c(c1)oc(=O)c1ccccc12)c1ccccc1 (stereo not drawn)	none
Cc1sc2ncnc(-n3nnc4ccccc43)c2c1C	none (no result: PfHsp90 yeast 2)
Cn1nc(C2CC2)cc1NC(=O)C1(C)CCN1C(=O)CCc1ccccc1 (stereo not drawn)	none (no result: tim23-1 inh, PfHsp90 yeast 2, tim10-1 inh, SKKanGAS inh, TIM10 inh)
C[C@@H]1C(c2cccc(Cl)c2)=NN(c2ccc(Br)cc2)[C@H]1C(=O)N1CCOC1=O	tim23-1 inh 51.6 (no result: SKKanGAS inh) | tim23-1 confirm 37.9
C#CCOCCOCCOCCNc1nc(N2CCN(C(=O)CCCCCCCCCCNC(=O)Cn3cc(C[C@@H](C)O)nn3)CC2)nc(N2CCN(C(=O)CCCCCCCCCCNC(=O)[C@H](CCCCN)n3cc(C[C@@H](C)CC)nn3)CC2)n1	tim23-1 inh 54 (no result: SKKanGAS inh) | tim23-1 confirm 56
CCN1CCN(C(=S)NC(=O)c2cccs2)CC1	none
Cc1nc2sc(C(c3ccc(Cl)cc3)N3CCOCC3)c(O)n2n1 (stereo not drawn)	tim23-1 inh 52.9 | tim23-1 confirm inactive
O=C(CSc1nnnn1Cc1ccccc1)c1ccc(F)cc1	tim23-1 inh 54 | tim23-1 confirm 52
CCOC(=O)N1CCN(C2CCCN(C(=O)c3cccc(Cl)c3)C2)CC1 (stereo not drawn)	none
O=C(NCCc1ccccc1)C1CCC(Cn2c(=O)c3ccccc3n(Cc3cccc(Cl)c3)c2=O)CC1 (stereo not drawn)	none (no result: SKKanGAS inh)
Cc1ccc(C)c(Nc2nc(-c3cccnc3)cs2)c1	tim23-1 inh 50 | tim23-1 confirm inactive
COc1ccc(N2C(=O)CC(Sc3n[nH]c(-c4ccccc4)n3)C2=O)cc1 (stereo not drawn)	none
COc1ccccc1C1CC(=O)Oc2cc(C)c(Cl)c(C)c21 (stereo not drawn)	tim23-1 inh 52 (no result: SKKanGAS inh) | tim23-1 confirm 41

Bioassay records from PubChem.
